Inhibition data for 60 molecules are collected here from ChEMBL document CHEMBL4513146, “CO-ADD screening of Karazin Kharkiv National University (Ukraine) compounds”.

In general, Inhibition refers to the relative decrease from the control value, in per cent.

SMILES strings stand for the structures. Potency and affinity values are given separately.

The subject of one assay is Klebsiella pneumoniae. The settings on record: Concentration 32 ug.mL-1;; ASSAY_TEST Inhibition of Bacterial Growth; detection method Absorption (OD600); MEDIA CAMHB; plate type 384well; NBS; CORNING #3640; time 18 hr.
The next assay has as its system Candida albicans. The settings on record: Concentration 32 ug.mL-1; ASSAY_TEST Inhibition of Fungal Growth; detection method Absorption (OD530).
The subject of another assay is Cryptococcus neoformans. The settings on record: Concentration 32 ug.mL-1; ASSAY_TEST Inhibition of Fungal Growth; detection method Resazurin; Absorption (OD600-OD570); plate type 384well; NBS; CORNING #3640. (Resazurin is reduced to fluorescent resorufin, in cell work by metabolically active cells.)

For `O=C(Cn1nc2c(Oc3ccccc3)nc3ccccc3n2c1=O)Nc1ccc2c(c1)OCO2`, the results for the Inhibition in the assay on Klebsiella pneumoniae, in the assay on Candida albicans and in the assay on Cryptococcus neoformans were 4.55%, 16.43% and -9.27%, respectively.
In the same order, the values of `Cc1ccc(NC(=O)Cn2c(=O)c3nnc(C(C)C)n3c3ccccc32)c(C)c1` are 5.02%, 1.04% and -15.61%.
On to `Cc1nnc2c(=O)n(CC(=O)Nc3ccccc3Cl)c3ccccc3n12`, for which the Inhibition with Klebsiella pneumoniae is given as 0.78%; in the assay with Candida albicans, 1.36%; in the assay with Cryptococcus neoformans, -5.67%.
Turning to `CCC(Sc1nnc2c(=O)n(-c3cccc(OC)c3)ccn12)C(=O)Nc1cc(OC)cc(OC)c1` (stereo not given), the Inhibition is 9.6% in the assay on Klebsiella pneumoniae, -0.37% with Candida albicans and -13.16% in the assay with Cryptococcus neoformans.
In the same order, the values of `O=C(CCc1nnc2c(N3CCCCC3)nc3ccccc3n12)NCc1ccccc1F` are 14.62%, 1.76% and -9.32%.
The matching figures for `Cc1ccc(NC(=O)Cn2nc3ccc(SC4CCCCC4)nn3c2=O)cc1C`: -2.51%, 4.67% and -21.19%.
The matching figures for `Cc1ccc(-c2ccc3nn(CC(=O)Nc4ccc(Cl)cc4)c(=O)n3n2)cc1C`: 17.23%, 0.13% and -13.82%.
Turning to `COc1ccc(-c2cc3c4nnc(CCC(=O)NCc5ccc6c(c5)OCO6)n4ccn3n2)cc1`, the results for the Inhibition with Klebsiella pneumoniae, in the assay with Candida albicans and in the assay on Cryptococcus neoformans were 9.82%, 3.53% and -3.36%, respectively.
In the same order, the values of `CCOC(=O)c1ccc(NC(=O)Cn2nc3c4sc(N5CCCC5)nc4ncn3c2=O)cc1` are -7.55%, 32.94% and -7.69%.
In the case of `CCc1ccccc1Sc1nccn2c(=O)n(CC(=O)Nc3ccc(OC)cc3)nc12`, the Inhibition in the assay with Klebsiella pneumoniae was 0.32%; with Candida albicans, 4.23%; with Cryptococcus neoformans it was -13.58%.
In the same order, the values of `O=C(Cn1nc2ccc(-c3ccc(Cl)cc3)nn2c1=O)Nc1ccccc1` are 1.21%, 1.7% and -12.99%.
As for `CCOc1ccc(N(Cc2cccc(F)c2)S(=O)(=O)c2ccc3nncn3c2)cc1`, the Inhibition in the assay on Klebsiella pneumoniae is recorded as 6.73%; in the assay with Candida albicans, 1.76%; with Cryptococcus neoformans, -4.27%.
As to `COc1cccc(-n2ccn3c(SCC(=O)NCc4ccc(Cl)cc4)nnc3c2=O)c1`, the results for the Inhibition in the assay with Klebsiella pneumoniae, in the assay with Candida albicans and in the assay on Cryptococcus neoformans were 6.58%, 0.82% and -6.96%, respectively.
The matching figures for `O=C(Cn1nc2c(N3CCOCC3)nccn2c1=O)Nc1ccc2c(c1)OCO2`: 20.48%, 1.5% and -14.42%.
The matching figures for `O=C(Cn1nc2c(Oc3ccccc3)nccn2c1=O)Nc1cc(F)ccc1F`: -4.08%, -0.69% and -9.47%.
The matching figures for `COc1ccc(-c2cc3c4nnc(CCC(=O)NCCc5ccccc5)n4ccn3n2)cc1`: 3.81%, 3.45% and -16.37%.
On to `Cc1ccc(-c2cc3c4nnc(CCC(=O)NCc5ccc(F)c(Cl)c5)n4ccn3n2)cc1C`, for which the Inhibition in the assay on Klebsiella pneumoniae was 10.99%; in the assay on Candida albicans, 2.11%; in the assay on Cryptococcus neoformans, -43.73%.
Turning to `CCOc1ccc(-n2ccn3c(SCC(=O)Nc4cc(Cl)ccc4OC)nnc3c2=O)cc1`, the Inhibition in the assay with Klebsiella pneumoniae is 12.81%; with Candida albicans, 1.86%; in the assay with Cryptococcus neoformans it was -5.56%.
Consider `O=C(NCc1ccccc1)c1ccc2nn(CC(=O)N3CCN(c4ccccc4)CC3)c(=O)n2c1`, for which the values for the Inhibition in the assay with Klebsiella pneumoniae, in the assay with Candida albicans and in the assay with Cryptococcus neoformans were 13.57%, 3.02% and -23.82%, respectively.
In the same order, the values of `COC(=O)c1ccc(NC(=O)Cn2nc3c(Oc4ccccc4C)nccn3c2=O)cc1` are -1.16%, 1.31% and -4.07%.
The matching figures for `Cc1cccc(NC(=O)Cn2nc3c(SC4CCCCC4)nccn3c2=O)c1C`: 7.9%, -1.44% and -15.81%.
The matching figures for `COC(=O)c1ccccc1NC(=O)CSc1nc2ccccc2n2c(C(C)C)nnc12`: 12.98%, -0.8% and -7.61%.
As to `Cc1ccc(-c2cc3c4nnc(CCC(=O)N5CCN(c6ccccc6F)CC5)n4ccn3n2)cc1C`, the Inhibition in the assay on Klebsiella pneumoniae is on record as 8.56%; in the assay on Candida albicans it was 3.28%; with Cryptococcus neoformans, -23.24%.
In the same order, the values of `O=C(CSc1nnc2c3cc(-c4ccccc4)nn3ccn12)Nc1cccc(Br)c1` are 14.04%, 3.21% and -28.34%.
The matching figures for `COc1cccc(-n2ccn3c(SCC(=O)Nc4ccccc4Cl)nnc3c2=O)c1`: 9.92%, 1.92% and -13.6%.
The matching figures for `Cc1cccc(C)c1NC(=O)Cn1nc2c3c4c(sc3ncn2c1=O)CCCC4`: 12.26%, 11.56% and -19.68%.
`O=C(CSc1nnc2c(=O)n(-c3ccccc3)ccn12)Nc1cccc(Cl)c1`: the figures for the Inhibition in the assay with Klebsiella pneumoniae, with Candida albicans and with Cryptococcus neoformans were 1.21%, -0.19% and -20.21%, respectively.
The matching figures for `CSc1cccc(NC(=O)Cn2nc3c(Oc4cc(C)cc(C)c4)nccn3c2=O)c1`: 7.88%, 2.48% and -9.76%.
In the same order, the values of `Cc1ccc(NC(=O)c2ccc3nnc(SCC(=O)Nc4ccc(F)cc4)n3c2)cc1` are 0.72%, 4.31% and -5.93%.
The matching figures for `CCCNC(=O)Cn1nc2n(Cc3ccco3)c(=O)c3sccc3n2c1=O`: 8.71%, 5.01% and -16.3%.
As to `Cc1cc2nn(CC(=O)Nc3cc(F)ccc3C)c(=O)n2c(Nc2ccc(F)cc2)n1`, the Inhibition in the assay with Klebsiella pneumoniae is 8.72%; in the assay on Candida albicans, 0.87%; with Cryptococcus neoformans, -4.58%.
In the same order, the values of `COc1ccc(NC(=O)Cn2nc3c(SCc4ccc(Cl)cc4)nccn3c2=O)cc1OC` are 3.8%, 27.48% and -20.96%.
The matching figures for `O=C(CSc1nnc2ccc(C(=O)Nc3cccc(F)c3)cn12)Nc1ccc(F)c(F)c1`: 2.94%, 5.97% and -3.04%.
For the molecule `Cc1nnc2c(S(=O)(=O)N(Cc3cc(F)cc(F)c3)c3cccc(F)c3)cccn12`, the Inhibition with Klebsiella pneumoniae was 4.57%; in the assay with Candida albicans it was 6.53%; in the assay on Cryptococcus neoformans it was -8.02%.
In the same order, the values of `COc1cccc(-n2ccn3c(SC(C)C(=O)c4ccc(C)c(C)c4)nnc3c2=O)c1` (stereo not given) are 3.32%, 2.99% and -3.88%.
Regarding `COc1ccc(NC(=O)Cn2nc3c(Oc4ccccc4)nccn3c2=O)cc1OC`, the Inhibition in the assay on Klebsiella pneumoniae is 4.37%; with Candida albicans, 1.92%; in the assay on Cryptococcus neoformans it was -7.08%.
In the same order, the values of `Cc1ccc(Sc2nccn3c(=O)n(CC(=O)Nc4cc(Cl)ccc4C)nc23)c(C)c1` are -1.75%, 4.75% and -16.92%.
As to `Cc1ccc(-c2ccc3nnc(CCC(=O)NCc4cccc(Br)c4)n3n2)cc1`, the Inhibition in the assay with Klebsiella pneumoniae is reported as 20.54%; in the assay on Candida albicans, 1.13%; with Cryptococcus neoformans it was -54.18%.
Take `COC(=O)c1ccc(CN(c2ccc(Cl)cc2)S(=O)(=O)c2ccc3nncn3c2)o1`: the Inhibition in the assay with Klebsiella pneumoniae is 0.53%; with Candida albicans, -1.37%; in the assay with Cryptococcus neoformans it was -1.27%.
In the same order, the values of `Cc1cc2nn(CC(=O)Nc3cc(F)cc(F)c3)c(=O)n2c(Nc2ccccc2C)n1` are 6.94%, 0.1% and -12.73%.
On to `NC(=O)Cn1nc2n(CCC(=O)NC3CCCCC3)c(=O)c3ccccc3n2c1=O`, for which the Inhibition was 14.53% in the assay with Klebsiella pneumoniae, 0.47% in the assay on Candida albicans and -26.54% with Cryptococcus neoformans.
The matching figures for `CSc1ccc(CNC(=O)Cn2nc3c(Oc4ccc(C)cc4)nccn3c2=O)cc1`: -2.38%, 4.95% and -4.29%.
The matching figures for `COC(=O)c1cccc(NC(=O)Cn2nc3c(N4CCCCCC4)nccn3c2=O)c1`: 3.15%, 2.05% and -12.46%.
In the same order, the values of `Cc1cccc(NC(=O)Cn2nc3ccc(SC(C)(C)C)nn3c2=O)c1` are 5.1%, 1.46% and -8.45%.
For the molecule `COC(=O)c1cccc(NC(=O)Cn2nc3c(Sc4ccc(C)cc4C)nccn3c2=O)c1`, the Inhibition is 13.86% in the assay with Klebsiella pneumoniae, -2.57% with Candida albicans and -30.13% in the assay on Cryptococcus neoformans.
In the same order, the values of `Cc1ccc(N(Cc2ccccc2F)S(=O)(=O)c2ccc3nncn3c2)cc1` are -0.06%, 0.13% and -11.13%.
The matching figures for `O=C(Cn1nc2c(SCc3ccc(Cl)cc3)nccn2c1=O)Nc1ccccc1F`: 4.91%, 1.79% and -4.96%.
Consider `COc1ccc(C)cc1NC(=O)Cn1nc2ccc(SCc3ccc(Cl)cc3)nn2c1=O`, for which the results for the Inhibition in the assay on Klebsiella pneumoniae, with Candida albicans and with Cryptococcus neoformans were -0.56%, 31.09% and -20.73%, respectively.
In the same order, the values of `CCCCOc1ccc(-c2cc3c4nnc(SCC(=O)Nc5cc(F)ccc5C)n4ccn3n2)cc1` are -4.04%, 9.93% and -31.79%.
For the molecule `CCCCc1ccc(NC(=O)Cn2nc3ccc(-c4ccc(C)c(C)c4)nn3c2=O)cc1`, the values for the Inhibition in the assay on Klebsiella pneumoniae, with Candida albicans and in the assay on Cryptococcus neoformans were 1.79%, 1.02% and -8.31%, respectively.
In the same order, the values of `Cc1cccc(NC(=O)CSc2nnc3c4cc(-c5ccc(F)cc5)nn4ccn23)c1C` are 0.2%, 1.75% and -21.34%.
The matching figures for `Cc1ccc(Cl)cc1NC(=O)CSc1nnc2n(CC3CCCO3)c(=O)c3sccc3n12` (stereo not given): 10.58%, -1.49% and -15.54%.
The matching figures for `O=C(Cn1nc2ccc(SC3CCCCC3)nn2c1=O)Nc1ccc2c(c1)CCC2`: 11.52%, 2.83% and -22.07%.
Regarding `COc1ccc(NC(=O)Cn2nc3ccc(SCc4ccc(Cl)cc4)nn3c2=O)cc1Cl`, the Inhibition in the assay with Klebsiella pneumoniae was -2.5%; in the assay with Candida albicans, 38.9%; in the assay with Cryptococcus neoformans, -13.55%.
Regarding `Cc1ccc(Cn2nc3c(=O)n(-c4ccc(C)c(C)c4)ccn3c2=O)cc1`, the Inhibition with Klebsiella pneumoniae was 14.01%; in the assay with Candida albicans it was 3.7%; in the assay with Cryptococcus neoformans, -17.46%.
The matching figures for `CCCCc1ccc(NC(=O)Cn2c(=O)c3nnc(CCC)n3c3ccccc32)cc1`: 6.31%, 4.08% and -20.48%.
In the same order, the values of `COc1cccc(-n2ccn3c(SCc4c(F)cccc4Cl)nnc3c2=O)c1` are 6.32%, 2.64% and -10.15%.
Turning to `COc1ccc(OC)c(NC(=O)Cn2nc3ccc(-c4ccc(C)cc4)nn3c2=O)c1`, the Inhibition is on record as 1.76% with Klebsiella pneumoniae, 0.83% with Candida albicans and -12.04% in the assay with Cryptococcus neoformans.
`CC(C)c1nnc2c(SCC(=O)Nc3ccc(Cl)cc3C(F)(F)F)nc3ccccc3n12`: the Inhibition is on record as 1.04% in the assay with Klebsiella pneumoniae, 3.28% in the assay on Candida albicans and -8.02% in the assay on Cryptococcus neoformans.
As to `COc1ccc(OC)c(NC(=O)Cn2nc3c4cc(-c5ccc(F)cc5)nn4ccn3c2=O)c1`, the values for the Inhibition in the assay with Klebsiella pneumoniae, with Candida albicans and in the assay with Cryptococcus neoformans were 1.37%, 3.04% and -6.46%, respectively.
